# Compounds without any hit were thinned out: in the full panel of roughly 83,000, 20% have a hit.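 Compound tested at a single concentration for 48 hours in 96-well plates; a percent growth value below 10 was scored as active.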 Unmarked numbers belong to inactive results. The source made the active and inactive calls.
# Key:
# Assay in all cases: NCI-60 one-dose screen, 48 h (100 = growth as untreated, 0 = no growth, -100 = all killed)
# Conditions in all cases: 10 µM unless noted
# HCT-15 colon = tested on: HCT-15 colon
# HT29 colon = tested on: HT29 colon
# SNB-75 CNS = tested on: SNB-75 CNS
# SNB-19 CNS = tested on: SNB-19 CNS
# U251 CNS = tested on: U251 CNS
# PC-3 prostate = tested on: PC-3 prostate
# SK-MEL-5 melanoma = tested on: SK-MEL-5 melanoma
# UACC-62 melanoma = tested on: UACC-62 melanoma
# LOX IMVI melanoma = tested on: LOX IMVI melanoma
# SK-MEL-28 melanoma = tested on: SK-MEL-28 melanoma
SMILES,growth (HCT-15 colon),growth (HT29 colon),growth (SNB-75 CNS),growth (SNB-19 CNS),growth (U251 CNS),growth (PC-3 prostate),growth (SK-MEL-5 melanoma),growth (UACC-62 melanoma),growth (LOX IMVI melanoma),growth (SK-MEL-28 melanoma)
N#Cc1nc(-c2ccc(F)cc2)oc1S(=O)(=O)N1CCCCC1,-22.4% (active),32.3%,92%,96.5%,91.2%,92.1%,88.7%,94%,1.69% (active),102%
O=C(/C=C/c1cccs1)Nc1ncc(Cc2ccccc2F)s1,27.1%,8.61% (active),-7.95% (active),28.9%,17%,29.6%,6.05% (active),16.8%,20.4%,54.4%
CN(C)c1ccc(-c2c(C#N)c(N)nn2C(=O)c2ccc(NC(=O)c3ccccn3)cc2)cc1,85.2%,113%,102%,99.4%,99.3%,77.4%,101%,73.2%,65.3%,108%
COc1ccc(C(=O)C/C(=C\c2ccc(Cl)cc2)C(=O)NCc2ccccc2)cc1,47%,82.1%,100%,85.5%,70.6%,56.4%,93.4%,67.3%,77.9%,91.2%
COc1cc(-c2cncn2-c2ccc(-c3nc4ccc(F)cc4s3)cc2)ccc1F,30.5%,30.8%,127%,86.7%,83%,107%,68.7%,84.8%,86.7%,95.9%
Cc1ccc2c(n1)C(=O)C(Br)=C(CC(C)C)C2=O,104%,108%,97.3%,101%,97.8%,97.5%,98.1%,93.9%,98.1%,105%
CC(=O)O[C@@H]1C[C@]2(C(C)C)O[C@@]1(C)[C@@H]1CCC(C)=C1[C@@H]2OC(=O)/C=C/c1ccccc1,87.2%,74.8%,89.1%,102%,91.2%,56.5%,90.7%,83.6%,83.3%,97.3%
O=C(/C=C/c1ccco1)Nc1ncc(Cc2cccc(C(F)(F)F)c2)s1,10.9%,3.46% (active),-1.69% (active),34.3%,5.08% (active),17%,12.5%,5.19% (active),5.43% (active),46.4%
Cn1ccnc1C(=O)/C=C/c1ccc(C(=O)Nc2ccc(Cl)cc2)cc1,-13.2% (active),2.78% (active),-3.04% (active),-3% (active),-50.1% (active),-6.8% (active),32.3%,16.6%,-84.8% (active),62.4%
O=C1/C(=C/c2ccccc2O)CC/C1=C\c1ccccc1O,35.1%,99.6%,77.2%,31.3%,69.1%,8.94% (active),77.9%,36.6%,45.9%,96.8%
O=c1[nH]c(-c2ccccc2)nc2sc3cc(O)ccc3c12,69.4%,106%,83.2%,99.8%,84.1%,77.3%,86.3%,73.6%,82.7%,93.9%
O=C(Nc1ccc(OS(=O)(=O)c2ccc(F)cc2)cc1)C1CCCCCC1,54.7%,31.6%,102%,89.4%,72.9%,88.3%,71.9%,85.5%,86.7%,109%
O=c1[nH]c(Cc2nc3ccccc3s2)nc2cc(Br)ccc12,61.7%,43.7%,82.1%,82.2%,81.9%,60.9%,80.6%,2.81% (active),27.8%,55.1%
CN(C)CC1CCC(CN(C)C)C1=O (stereo not given),105%,103%,102%,102%,102%,96.7%,108%,102%,106%,112%
COc1ccc(C(=O)Nc2cccc(-c3cc(=O)c4c(OC)c(OC)c(OC)cc4o3)c2)cc1,45.2%,46.7%,67.6%,64.6%,72.3%,31.9%,50.2%,55.4%,41.9%,69%
CC1=NC2=Nn3c(c4cnn(-c5ccccc5)c4n/c3=N\N)NN2C(c2ccccc2)=C1,99%,98.6%,67%,98.4%,99%,90.5%,91%,77.6%,92%,102%
COc1ccc2c(c1)c(-c1nc(-c3c[nH]c4ccncc34)cs1)cn2C,-54.2% (active),-72.1% (active),-97.5% (active),-58.9% (active),-91.9% (active),-81.1% (active),-97.4% (active),-75.8% (active),-93.3% (active),-95.7% (active)
Cc1ccccc1/C=C/C(=O)c1cccc(OCCCCOc2cccc(C(=O)/C=C/c3ccccc3C)c2)c1,84.6%,86.8%,90.9%,93.5%,93%,100%,101%,74.8%,95.9%,95.2%
CC1CCc2c(C(=O)Nc3ncc(Cc4cccc([N+](=O)[O-])c4)s3)csc2C1 (stereo not given),26.2%,14.9%,-14.6% (active),31.8%,26.9%,35.7%,21.1%,13.9%,20%,60.7%
CC(C)Cn1cnc2c(=O)[nH]c(N)nc21,106%,79.2%,84.4%,100%,94.8%,92.8%,98.9%,103%,97.8%,115%
O=C1c2c(c3c4ccccc4[nH]c3c3ccc4ccccc4c23)C(=O)N1CCN1CCNCC1,-45.2% (active),-14.6% (active),85%,74.3%,-11.2% (active),56.6%,73.5%,82%,-87.2% (active),100%
CCOC(=O)c1ccc2c(c1)nc(-c1ccccc1)n2C1CCCCC1,78.2%,67.4%,97%,105%,88.8%,74.1%,93.8%,88%,99.2%,107%
Cc1ccc2c(Cn3cc(CSc4nc5ccccc5o4)nn3)cc(=O)oc2c1,107%,108%,105%,105%,113%,104%,98.8%,104%,96.9%,110%
COc1cc(/C=C/C(=O)c2ccc(F)cc2)ccc1OCCCCOc1ccc(/C=C/C(=O)c2c(C)nc3ccccc3c2C)cc1OC,96.5%,100%,97.1%,110%,83.3%,93.2%,62.4%,73.1%,90.2%,122%
O=C1c2ccc3c4c5ccc(c24)C(=O)N1CCCOCCCCOCCCNCc1ccc(cc1)CNCCCOCCCCOCCCN(C3=O)C5=O,-41% (active),-18.7% (active),98.1%,-2.17% (active),-78.3% (active),6.2% (active),-99.9% (active),-90.3% (active),-87.8% (active),-24.1% (active)
C=C1C(=O)O[C@H]2[C@H]1CC/C(COC(=O)C(=O)c1cn(C)c3ccc(Cl)cc13)=C\CC[C@@]1(C)O[C@@H]21,-62.8% (active),-71.3% (active),-98.3% (active),-75% (active),-95.3% (active),-70.5% (active),-100% (active),-82.5% (active),-84.5% (active),-64.6% (active)
Nc1c(C(=O)Nc2ccccc2C(F)(F)F)sc2nc3c(cc12)CCC3,97.3%,94.3%,97.4%,98.4%,93.9%,100%,98.6%,81%,110%,94.5%

# Source: PubChem BioAssay (NCI)
